In ChEMBL document CHEMBL3988442, “University of Dundee, Small-Polar-MMV Screening Library” (2021):
About 13,000 (27%) of roughly 48,000 compounds showed an effect of 50% or more. This is one part of the list.

system: Wolbachia pipientis; assay: Anti-Wolbachia Cell-Based Screen; assay type: functional; parameters: scale not given: in the data most compounds retested in dose-response had high values; settings: 5 µM

SMILES	Percent Effect [%]
COc1cccc(C2CCCN2C(=O)c2cc3c(nc2OC)CCC3)c1 (configuration not stated)	-14.5
CCC(O)(CNCc1cc[nH]n1)c1ccc(Br)cc1 (configuration not stated)	7.461
O=C(Nc1cc(Cl)ccn1)c1nc(N2CCCC2)ncc1Cl	-15.57
CS(=O)(=O)N1Cc2nc(C(=O)NCc3ccccc3)oc2C1	1.051
N#Cc1ccc(OC2CCN(C(=O)c3ccccc3Cl)CC2)nc1	-3.988
Cc1nn(C)c(C)c1C1CCCN1C(=O)c1ccc(CN(C)C)cc1 (configuration not stated)	0.5484
CN(C)C(=O)N1C[C@@H]2CC[C@H](C1)N(C/C=C/c1ccc(F)cc1)C2	7.662
O=C1CC(C(=O)Nc2nnc(-c3ccoc3)[nH]2)c2ccccc2N1 (configuration not stated)	-8.464
Cc1cnn(C2CCCN(C(=O)c3ccc(C(N)=O)cn3)C2)c1 (configuration not stated)	85.91
CN(C)S(=O)(=O)N1CCC(C)(c2ncc(C(N)=O)s2)CC1	173.8
CCOCc1nnc(NCc2ccsc2)o1	-11.46
O=C(NCCC(O)c1ccco1)c1ccccc1Br (configuration not stated)	14.27
CC(C)Sc1nnc(CCNC(=O)OC(C)(C)C)o1	12.98
CCOCC1CN(C(=O)c2ccncc2)Cc2nn(C)cc21.O=C(O)C(F)(F)F (configuration not stated)	-7.804
COCC(=O)N1CCN(C(C)c2ncc(-c3ccccc3)o2)CC1 (configuration not stated)	108.5
O=C(c1cc(C2CC2)nc2onc(-c3ccccc3)c12)N1CC[C@H](O)C1	6.458
COc1cnc(C2(O)CCN(C(=O)c3ccco3)CC2)c(OC)n1	113.8
COCc1ccccc1C(=O)NCCCN1CCCC1C(=O)N(C)C (configuration not stated)	-20.3
Cc1noc([C@@]23CCO[C@@H]2CCN(C(=O)c2c(C)noc2C)C3)n1	-5.968
O=C(O)c1ccc(CN2CCCC(Cc3ccn[nH]3)C2)cc1 (configuration not stated)	99.33
Cc1nn(C)c2nc(N3CCNC(=O)C3C(C)C)sc12 (configuration not stated)	-3.724

SMILES	Percent Effect [%]
CCc1nc(CN2CCCN(c3ncnc4sccc34)CC2)no1	-94.29
O=C(CCC1CCCO1)NCCCO (configuration not stated)	-3.139
CC(C)(C)c1n[nH]cc1CNC1CCC(C(F)(F)F)CC1.Cl (configuration not stated)	89.77
Cc1n[nH]cc1CNC(=O)[C@H]1CCCCN1C(=O)OC(C)(C)C	-12.93
CCc1cn[nH]c1C1CCCN(C(=O)c2cnc(NC(C)C)nc2)C1 (configuration not stated)	-3.348
Cc1cccc(C)c1Oc1ncccc1CNC(=O)C1COC(=O)N1 (configuration not stated)	89.56
Cc1nn(CN(CC2CCOC2)C2CC2)c(=O)c2ccccc12 (configuration not stated)	-4.031
O=C(C1CCCO1)N1CCC2(CC1)COCCN(Cc1cccnc1)C2.O=C(O)C(F)(F)F.O=C(O)C(F)(F)F (configuration not stated)	128.2
CCN(Cc1ccc(OC)c(F)c1)C(=O)c1ccc(C)[nH]c1=O	-15.23
CC1c2ncc(COCC3CCOCC3)n2CCN1S(C)(=O)=O (configuration not stated)	-5.189
Cc1nn(C)c(C)c1-c1ccnc(N(C)Cc2nc(C(C)C)no2)n1	-10.91
CN(C)c1cccc(C(=O)Nc2cnn(CC(N)=O)c2)c1	-9.995
CC(=O)Nc1nc(CN2CCCC2Cn2cc(C)cn2)cs1 (configuration not stated)	-0.668
Cc1nc(C2CCCN2CC(=O)NCCc2ccsc2)no1 (configuration not stated)	-6.143
CN(Cc1nc2ccccc2c(=O)[nH]1)C[C@@H]1CCCN2CCCC[C@H]12	-19.12
COCCCNc1ncc(-c2cccc(F)c2)c(-c2nccn2C)n1	116.3
CO[C@H]1CN(Cc2cc(F)ccc2F)CC[C@@]12CCCO2	118.4
Cc1nccn1CCC1CCN(C2CCC3(CCNCC3)CC2)CC1	84.73
O=C(O)C(c1ccc2c(c1)OCO2)N1CCCC1 (configuration not stated)	-31.26
CSc1ccc2cc(CN(C)CCO)c(=O)[nH]c2c1	-7.247
O=C(c1ncoc1-c1ccco1)N(Cc1ccco1)CC1CCCO1 (configuration not stated)	1.49

SMILES	Percent Effect [%]
CCN1CCN(C(=O)c2ccc3c(c2)CCCN3)[C@H]2CS(=O)(=O)C[C@H]21	-2.171
CN(Cc1cccc(-n2cccn2)c1)c1cc(N2CCCC2)nc(N)n1	13.85
CCN(C)CC1CCN(S(=O)(=O)c2cc(C)c(F)cc2Cl)C1 (configuration not stated)	6.524
COCCNC(=O)c1cc2c(nc1O)CC(c1cccs1)CC2=O (configuration not stated)	7.497
Cc1ccc(N2CC3(COCCN(Cc4ccncc4)C3)OCC2=O)s1.O=C(O)C(F)(F)F.O=C(O)C(F)(F)F (configuration not stated)	7.716
COc1ccc(C(=O)NC2COc3ccccc3C2)cc1OCC(=O)O (configuration not stated)	-8.358
CCOCCN1CCC(c2cncc(C)n2)CC1	133
CC(C)NC(=O)CC1COC2(CCN(Cc3ccco3)CC2)C1 (configuration not stated)	109.8
CC(C)C(C(N)=O)c1cccc(Cl)c1 (configuration not stated)	-0.9613
COc1ncc(-c2ccc(C(N)=O)cc2)c(OC)n1	99.76
c1ncn(CC2CN(CC3CCCC3)CCO2)n1 (configuration not stated)	-0.8263
CC(C)(O)CN1CCC(=O)N(Cc2ccco2)Cc2cc(F)ccc21	108.3
CC(c1cncs1)N(C)Cc1ccc(CCC(C)(C)O)cc1 (configuration not stated)	-1.575
CCC(C)(N)c1nc(=O)c(C(C)C)c(C)[nH]1.Cl (configuration not stated)	-21.29
Cc1ccc(CN2CC[C@H](c3nnc(COc4ccc(F)cc4)o3)C2)o1	-1.742
CC(C)C(NC(=O)c1ccc(N2CCOCC2)nc1)c1cccs1 (configuration not stated)	15.66
CCn1nnnc1-c1cccc(NC(=O)CCn2cc(C)cn2)c1	2.601
COc1c(C)cc(C(C(=O)O)N(C)Cc2ccn[nH]2)cc1C (configuration not stated)	-0.04634
CCOCC1CN(S(=O)(=O)Cc2ccccc2)Cc2nccn2C1 (configuration not stated)	112.8
CCOc1cc(NC(=O)N(C)Cc2ncnn2C)ccc1C	-12.81
